According to the supplement of paper PMC13380429:

Tested on: Vero E6 infected with SARS-CoV-2
Assay: inhibition of SARS-CoV-2 cytopathic effect; higher = more antiviral protection, active = above 15
Details: 48 h

Measured: inhibition of SARS-CoV-2 cytopathic effect

FC(F)(F)C(F)(F)C(F)(F)C(F)(F)C(F)(F)C(F)(F)C(F)(F)C(F)(F)Br [perflubron]
inactive: 1 nM -0.32% | 8.33 nM 1.61% | 100 nM 1.51% | 833.33 nM -1.6% | 10000 nM 0.45%

CCN(CC)c1ccc(/C=N/NC(=O)c2ccc(O)cc2)cc1
inactive: 1 nM -0.79% | 8.33 nM 2.18% | 100 nM 0.82% | 833.33 nM -0.79% | 10000 nM 0.11%

Cc1c(N)nc([C@H](CC(N)=O)NC[C@H](N)C(N)=O)nc1C(=O)N[C@H](C(=O)N[C@H](C)[C@@H](O)[C@H](C)C(=O)N[C@H](C(=O)NCCc1nc(-c2nc(C(=O)NCCCNCCCCN)cs2)cs1)[C@@H](C)O)[C@@H](O[C@@H]1O[C@@H](CO)[C@@H](O)[C@H](O)[C@@H]1O[C@@H]1O[C@H](CO)[C@@H](O)[C@H](OC(N)=O)[C@@H]1O)c1cnc[nH]1 [bleomycetin]
inactive: 1 nM 5.02% | 8.33 nM -0.49% | 100 nM -7.1% | 833.33 nM -8.93% | 10000 nM -22.7%

CC[C@]1(O)C[C@@H]2CN(CCc3c([nH]c4ccccc34)[C@@](C(=O)OC)(c3cc4c(cc3OC)N(C)[C@H]3[C@@](O)(C(N)=O)[C@H](O)[C@]5(CC)C=CCN6CC[C@]43[C@@H]65)C2)C1 [vindesine]
inactive: 1 nM 0.4% | 8.33 nM 0.16% | 100 nM -1.63% | 833.33 nM 0.62% | 10000 nM -2.18%

C=CCN1C[C@H](C)N([C@H](c2ccc(C(=O)N(CC)CC)cc2)c2cccc(OC)c2)C[C@H]1C
inactive: 1 nM -0.66% | 8.33 nM 1.28% | 100 nM 1.71% | 833.33 nM -0.17% | 10000 nM -1.85%

CN(C)C(=O)n1nnnc1Cc1ccc(-c2ccccc2)cc1
inactive: 1 nM -1.07% | 8.33 nM 2.48% | 100 nM 0.66% | 833.33 nM 2.07% | 10000 nM 1.15%

CCOP(=S)(OCC)Oc1nc(Cl)c(Cl)cc1Cl [chlorpyrifos]
inactive: 1 nM 0.53% | 8.33 nM 2.45% | 100 nM -0.67% | 833.33 nM 0.54% | 10000 nM -4.79%

Cc1csc2c(N[C@@H](C)CN3CCN(S(=O)(=O)c4ccc(Cl)c(Cl)c4)CC3)ncnc12 [LPA2-antagonist-1]
inactive: 1 nM -0.43% | 8.33 nM -0.37% | 100 nM 1.73% | 833.33 nM 1.34% | 10000 nM 5.53%

CCCNC(=O)Nc1ccc(Oc2ncnc3cc(OC)c(OC)cc23)cc1Cl
inactive: 1 nM 0.58% | 8.33 nM 0.62% | 100 nM 1.2% | 833.33 nM 0.47% | 10000 nM -2.74%

N[C@H](C(=O)O)c1cc(O)no1 [ibotenic-acid]
inactive: 1 nM 2.28% | 8.33 nM 1.34% | 100 nM 0.56% | 833.33 nM -0.13% | 10000 nM -0.16%

CO/N=C1\CN(c2nc3c(cc2F)c(=O)c(C(=O)O)cn3C2CC2)CC1CN (stereo not given) [gemifloxacin]
inactive: 1 nM -4.74% | 8.33 nM -3.09% | 100 nM 0.76% | 833.33 nM 1.02% | 10000 nM 5.76%

CC[C@@H](Nc1c(Nc2cccc(C(=O)N(C)C)c2O)c(=O)c1=O)c1ccc(C)o1 [navarixin]
inactive: 1 nM -0.8% | 8.33 nM 1.26% | 100 nM 0.77% | 833.33 nM 1.8% | 10000 nM -2.11%

CCCOc1ccc2[nH]cc(C3=CCNCC3)c2n1
inactive: 1 nM 2.78% | 8.33 nM 1.38% | 100 nM -1.41% | 833.33 nM 2.78% | 10000 nM -1.56%

CC(C)(C)C(=O)OCOC(=O)[C@@H]1N2C(=O)C[C@H]2S(=O)(=O)C1(C)C [sulbactam-pivoxil]
inactive: 1 nM -1.2% | 8.33 nM -4.28% | 100 nM -7.15% | 833.33 nM 5.91% | 10000 nM -2.18%

CN1CCC[C@@H]1Cc1c[nH]c2ccc(CCS(=O)(=O)c3ccccc3)cc12 [eletriptan]
inactive: 1 nM -0.44% | 8.33 nM 1.24% | 100 nM 2.14% | 833.33 nM -1.16% | 10000 nM -2.89%

CC(C)(C)C[C@@H]1N[C@@H](C(=O)N[C@H]2CC[C@H](O)CC2)[C@H](c2cccc(Cl)c2F)[C@]12C(=O)Nc1cc(Cl)ccc12
inactive: 1 nM -4.12% | 8.33 nM -2.43% | 100 nM -7.89% | 833.33 nM 2.65% | 10000 nM 2.37%
